The whole screen tested about 48,000 compounds, of which about 13,000 (27%) showed an effect of 50% or more. The list shows a part of the results.
system: Wolbachia pipientis; experiment: Anti-Wolbachia Cell-Based Screen; format: functional; parameters: scale not given: in the data most compounds retested in dose-response had high values; settings: 5 µM

Point of comparison: CCNC(=O)C1(Cc2cc(-c3ccccc3)no2)CCCN(C(C)C)C1 (centres undefined), “Percent Effect” value 86.79%. Against it:
- Cc1cc(C)n(C2CN(C(=O)c3cn4ccsc4n3)C2)n1 — lower, -20.57%
- CCn1c(CN(C)C)nnc1C1CCN(Cc2ccc(Cl)c(F)c2)CC1 — lower, -16.98%
- COCCO[C@H]1CCN(c2cc(OC)ncn2)[C@H]1Cc1cnn(C)c1 — lower, -1.257%
- CO[C@@H]1CCN(c2ncccn2)[C@H]1Cc1ccccc1 — lower, -5.923%
- COc1cc(N2CC[C@@H](OC)[C@@H]2Cc2cnn(C)c2)ncn1 — higher, 110.7%
- COCCO[C@@H]1CCN(c2cc(OC)ncn2)[C@H]1Cc1cnn(C)c1 — lower, -2.108%
- CO[C@@H]1CCN(c2ncc(F)cn2)[C@H]1Cc1cnn(C)c1 — higher, 112%
- Cn1cc(C[C@H]2[C@H](N3CCOCC3)CCN2c2ncc(F)cn2)cn1.O=C(O)C(F)(F)F — lower, -13.6%
- CCc1ccccc1CNC(=O)CNCC(F)(F)F — lower, -0.7333%
- Cc1nc(C(C)(C)NC(=O)Nc2cccc(C#N)c2)no1 — lower, -15.63%
- CC(C)Nc1nc2c(c(NC3CC3)n1)CN(C(=O)Cc1ccsc1)CC2 — lower, -13.92%
- O=C(O)C(F)(F)F.O=C(O)c1cc2c(nc1-c1ccsc1)CCN(C(=O)C1CC1)CC2 — lower, -4.061%
- CCCC(=O)N1CCC(Nc2nc(O)cc(-c3ccsc3)n2)CC1 — higher, 101%
- O=C(Cn1cccn1)N1CCC(Cn2cc(-c3ccsc3)nn2)CC1 — lower, 4.923%
- CCCC(=O)N1CCC(Nc2ncc(Br)cn2)CC1 — lower, -8.622%
- CC(C)CC(=O)N1CCC(Nc2nc(O)cc(-c3ccsc3)n2)CC1 — higher, 93.38%
- O=C(C1CCOC1)N1CCC(Cn2cc(-c3ccsc3)nn2)CC1 (centres undefined) — lower, -11.04%
- CC(=O)c1c(F)cccc1NC1CCN(C(=O)CC(C)C)CC1 — lower, -2.175%
- O=C(C1CC1)N1CCC(Nc2nc(O)cc(-c3ccsc3)n2)CC1 — higher, 99.22%
- Cc1nnc(CN2CCCC2c2ccc3c(c2)OCCO3)n1C (centres undefined) — lower, 15.49%
- CC(C)(C)OC(=O)N[C@H]1CCN(C(=O)c2cc(Cl)c[nH]2)C1 — lower, -15.92%
- CCCC(C)NC1CCN(c2ccc(-n3ccnc3C)cc2)CC1 (centres undefined) — lower, -8.3%
- CC(NC(=O)CSCC(=O)Nc1ccccc1)c1ccccc1 (centres undefined) — lower, 5.031%
- COCC(=O)Nc1ccc([C@@H](O)[C@H]2COCC(=O)N2CC(C)C)cc1 — lower, 0.04576%
- CCC(=O)Nc1ccc(C(C)NC(=O)COC)cc1 (centres undefined) — higher, 92.17%
- CCNC(=O)C1(Cc2cc(-c3ccccc3)no2)CCCN(C(C)=O)C1 (centres undefined) — higher, 105.3%
- Cc1ccc(-c2cc(CNC(=O)N3CCOC(C)C3)on2)cc1 (centres undefined) — lower, -4.045%
- CC(NC(N)=O)C(=O)N(C)CCCc1cc(-c2ccccc2)no1 (centres undefined) — lower, -0.2623%
- CCNC(=O)C1(Cc2cc(-c3ccc(C)cc3)no2)CCCN(C)C1 (centres undefined) — higher, 151.7%
- Cc1ccc(-c2cc(CNC(=O)N3CCC(CO)CC3)on2)cc1 — lower, 6.064%
- CCCNC(=O)C1(Cc2cc(-c3ccccc3)no2)CCN(C(C)=O)C1 (centres undefined) — lower, 76.91%
- Cc1cnn(CCNCc2cc(-c3ccccc3)no2)c1 — lower, 2.44%
- CNC(=O)CC1CCN(Cc2nc(-c3ccc(SC)cc3)oc2C)CC1 — lower, -19.45%
- O=C(O)C(F)(F)F.O=C([C@H]1C[C@H]2OCC[C@H]2N(Cc2ccco2)C1)N1CCCO1 — lower, 11.53%
- COc1ccc(CN2C[C@@H](CN(C)C)[C@@H](CO)C2)c(Cl)c1OC — lower, -2.231%
- c1cc2c(cc1C[C@@H]1CC[C@H](CN3CCCOCC3)O1)OCO2 — lower, 5.044%
- Cc1cc(C)cc(C2(C(=O)NC(C)Cn3ccnc3)CC2)c1 (centres undefined) — lower, -3.779%
- COc1ccc(OC)c(C(C)Nc2nc3c(C)nn(C)c3c(=O)n2C)c1 (centres undefined) — lower, -10.12%
- CC(C)C(=O)N1CCN(CCOc2cccc(C#N)c2)CC1 — lower, 22.03%
- CN(C)C(=O)NCC(=O)N(C)Cc1cc(-c2ccccc2)no1 — lower, 2.31%
- CCNC(=O)C1(Cc2cc(-c3ccccc3)no2)CCCN(C)C1 (centres undefined) — lower, 76.81%
- CCNC(=O)CNS(=O)(=O)Cc1cc(-c2ccccc2)no1 — lower, -10.1%
- Cc1cc(NCC(=O)N(C)Cc2cccs2)c(C(N)=O)cc1F — lower, 8.297%
- CC(C)N1CCCC(C(=O)NC(C)(C)c2nnc(N)s2)C1 (centres undefined) — lower, -13.81%
- CCOc1ccc(NC2CCN(C3CC3)C2=O)cn1 (centres undefined) — lower, -7.266%
- N#Cc1c(C2CCOC2)cc(-c2ccc(N3CCCCC3)cc2)nc1N (centres undefined) — lower, 2.752%
- CCC(C)Sc1ncc(-c2c(C#N)c(N)nc3c2COCC3)cn1 (centres undefined) — higher, 95.02%
- CCOc1ccc(NC(=O)NC2CCc3[nH]ncc3C2)cn1 (centres undefined) — lower, -9.557%
- Cn1cc(-c2c(C#N)c(N)nc3c2CCc2[nH]ccc2-3)cn1 — lower, 4.236%
- COc1ncc(-c2c(C#N)c(N)nc3c2CCc2[nH]ccc2-3)cn1 — lower, -13.65%
- N#Cc1c(N)nc2c(c1-c1cnc(N3CCCC3)nc1)COCC2 — lower, 84.51%
- CCOc1ccc(-c2c(C#N)c(N)nc3c2COCC3)cn1 — higher, 106.3%
- COCCc1ncc(-c2c(C#N)c(N)nc3c2CCc2[nH]ccc2-3)cn1 — lower, -13.87%
- Cc1cc(-c2c(C)c(-c3cnn(C)c3)nc(N)c2C#N)oc1C — lower, 17.25%
- CC(C)n1cc(-c2c(C#N)c(N)nc3c2COCC3)cn1 — higher, 109.6%
- CC(C)=CCC/C(C)=C/CN1CCN(C)C2(CCNC(=O)CC2)C1 (centres undefined) — lower, 14.94%
- Cc1ccc(CN2CCc3[nH]nc(C(=O)N4CCNC(=O)C4)c3C2)s1.O=C(O)C(F)(F)F — lower, -6.156%
- COCC1CCN(C(=O)c2cccc(S(=O)(=O)NC3CCCC3)c2)C1 (centres undefined) — lower, 8.028%
- CC(C)CCN1CN=C(NS(=O)(=O)c2ccc(F)cc2)NC1 — lower, 13.74%
- Clc1ccc(C2(NCc3noc(C4CC4)n3)CCCC2)cc1 — lower, 6.408%
- CN(C)C(=O)c1ccccc1NC(=O)N[C@@H]1c2ccccc2C[C@@H]1O — lower, -11.76%
- CS(=O)(=O)c1ccccc1NC(=O)N[C@@H]1c2ccccc2C[C@@H]1O — lower, 6.839%
- CNC(=O)Cc1ccccc1NC(=O)N[C@H]1c2ccccc2C[C@H]1O — lower, 73.79%
- CCn1cc(N2Cc3nc(N)ncc3C2=O)cn1 — lower, 3.471%
- NC(=O)CN1C(=O)CO[C@H]2CN(Cc3ccc(C(F)(F)F)cc3)C[C@H]21 — lower, -2.639%
- Cl.FC(F)Oc1ccc(CNCc2cc(Cl)c3c(c2)OCO3)cc1 — lower, -3.122%
- COCCc1noc(CN(C)c2nc(C)cc(C)n2)n1 — higher, 101%
- COCCc1noc(CN(C)C2CCCN(c3ccc(C)nn3)C2)n1 (centres undefined) — lower, -2.157%
- COCCc1noc(CN2C(=O)OC[C@@H]2C(C)C)n1 — lower, -4.227%
- COCCc1noc(CN(C)c2nc(C)nc(C)c2C)n1 — higher, 89.33%
- COCCc1noc(CN(C)c2nccc(C)n2)n1 — lower, 10.01%
- CC(C)N[C@@H]1CO[C@H](CNC(=O)c2ccccc2)[C@H]1O — lower, -5.064%
- O=C(NCc1ccco1)N1CCC(n2cc(-c3ccccn3)nn2)CC1 — lower, 27.21%
- O=C(c1cncnc1)N1CCCC(c2nccs2)C1 (centres undefined) — higher, 117.1%
- Cc1csc(C2CCCN(C(=O)c3cnc4n[nH]c(C)c4c3)C2)n1 (centres undefined) — lower, -1.582%
- O=C(c1cnc(O)c(Cl)c1)N1CCCC(c2nccs2)C1 (centres undefined) — higher, 105%
- CC(C)Oc1ncc(C(=O)N2CCCC(C(=O)O)C2)cc1Cl (centres undefined) — lower, -16.5%
- O=C(c1cnc(C2CC2)nc1)N1CCC(N2CCC(O)CC2)CC1 — lower, -12.63%
- O=C(c1cnc(C2CC2)nc1)N1CCCC(c2nccs2)C1 (centres undefined) — lower, 70.5%
- CCn1cc(C(=O)N2CCCC(c3nccs3)C2)cn1 (centres undefined) — higher, 107.1%
- O=C(CN1CCCNC1=O)N1CCCC(c2nccs2)C1 (centres undefined) — lower, -4.052%
- Cc1noc(COCC(=O)N2CCCC(c3nccs3)C2)n1 (centres undefined) — lower, -1.591%
- O=C(Nc1cnccn1)[C@@H]1COC[C@H]2CN(c3ncc(F)cn3)C[C@H]21 — lower, -14.05%
- CCCN1CCC(N2CCN(c3cc(C)nc(C)c3)CC2)CC1 — lower, -11.77%
- CC1CN(C(=O)NCc2cccc(C#N)c2)CCN1CC(F)(F)F (centres undefined) — lower, -8.516%
- Cc1cc(C(=O)NC2CCN(c3ncccc3C#N)CC2)on1 — lower, 2.44%
- O=C(NCc1ccco1)[C@@]12CCO[C@@H]1CCN(C1CCC1)C2.O=C(O)C(F)(F)F — lower, -7.517%
- Cc1cnc(CNC(=O)[C@@]23CCO[C@@H]2CCNC3)cn1.O=C(O)C(F)(F)F — lower, 84.34%
- COCCNC(=O)[C@@]12CCO[C@@H]1CCN(Cc1scnc1C)C2.O=C(O)C(F)(F)F — lower, 6.926%
- Cc1cnc(CNC(=O)[C@@]23CCO[C@@H]2CCN(C2CCCC2)C3)cn1.O=C(O)C(F)(F)F — higher, 116.3%
- COc1cc(C)sc1C(=O)NCCC(=O)N(C)Cc1ccccc1 — lower, -13.22%
- CCc1nc(CN(C)Cc2nnc(-c3cccs3)o2)cs1 — lower, -11.05%
- Cc1nc(C(=O)N2CCCC(c3ccc4sc(N)nc4n3)C2)co1 (centres undefined) — higher, 130.6%
- Cc1nc(C2CCCN(C(=O)c3csc(C)n3)C2)no1 (centres undefined) — lower, -14.77%
- Cc1ccc2oc(C(=O)N3CCCC(c4noc(C)n4)C3)cc2n1 (centres undefined) — lower, -6.015%
- CC(=O)N1CCCC(c2ccc3sc(N)nc3n2)C1 (centres undefined) — higher, 125%
- CNC(=O)C(C)(C)N1CCC[C@H]1C(=O)NCC(C)C.Cl — lower, 3.09%
- O=C1[C@H]2CC[C@H](CN(S(=O)(=O)c3ccccc3)C2)N1Cc1cscn1 — lower, 20.83%

From ChEMBL document CHEMBL3988442, “University of Dundee, Small-Polar-MMV Screening Library” (2021)
